# Sampled rows, rich in hits. Any-hit rate of the full collection: about 4.8%.
# S2 tox: cell viability loss in ATXN counter-screen; S2 cells (HEK-293 line with an ATXN2-luciferase reporter) viability, CellTiter-Fluor protease fluorescence, 24 h; Potency, µM (top dose mostly 56.7 µM), usual class: cytotoxic; 400,000 tested, 0.49% active; note: potency is the fitted concentration of half-maximal effect; nearly all actives have a fitted effect of over 40% in size
# ATXN2 expr inh: reduces ATXN2 reporter expression in HEK-293 cells; AID 1745845; Potency, µM (highest dose often 57 µM), inactives show top-dose activity change, negative = inhibition, usual class: inhibitors; HEK-293 ATXN2-luciferase reporter, luminescence, 24 h; 360,000 tested, 0.72% active; note: potency is the fitted concentration of half-maximal effect; % is set by controls: 0 for no effect and ±100 for the full control effect; nearly all actives have a fitted effect of over 55% in size
#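 qHTS (up to 57 uM final) was run with 24 h compound exposure of reporter cells at 37 °C. Each well was multiplexed: SteadyGlo luminescence measured ATXN2-luciferase expression after a fluorogenic Gly-Phe-AFC viability readout (25 uM final).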
# DRD3 antagonist: blocks the human D3 dopamine receptor; 360,000 tested, 2.5% active; P35462; D3R cells, DiscoveRx beta-arrestin luminescence, antagonist mode; hits give low values; max response, negative = inhibition, %; AID 652054; in the data active = max response below about -50%; inconclusive = no clear call, values can overlap the other calls; note: % is set by controls: 0 for no effect and ±100 for the full control effect
# Target sequence (P35462 whole entry, looked up): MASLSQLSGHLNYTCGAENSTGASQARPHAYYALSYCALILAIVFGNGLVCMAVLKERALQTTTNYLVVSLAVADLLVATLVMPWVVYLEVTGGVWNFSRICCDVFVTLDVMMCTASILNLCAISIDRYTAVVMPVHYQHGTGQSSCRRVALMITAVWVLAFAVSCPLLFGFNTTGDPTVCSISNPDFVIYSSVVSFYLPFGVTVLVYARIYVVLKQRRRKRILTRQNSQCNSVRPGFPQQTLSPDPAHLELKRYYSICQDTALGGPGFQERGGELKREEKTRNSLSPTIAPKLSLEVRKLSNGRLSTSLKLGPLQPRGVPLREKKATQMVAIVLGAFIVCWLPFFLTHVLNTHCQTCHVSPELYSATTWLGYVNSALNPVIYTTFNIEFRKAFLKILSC
#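 Cells plated overnight at 1500 cells/well, then exposed to library compounds with dopamine controls for 90 minutes at 37 degrees C. DiscoveRx reagent added for 30–60 minutes at room temperature; luminescence read, quantitative HTS format.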
# HepG2 tox: kills HepG2 cells in TGF-b inhibitor counter-screen; Potency, µM (series often up to 46.1 µM), for inactives: at the top dose activity change, negative = cytotoxicity, hits mostly cytotoxic; 410,000 tested, 0.76% active; HepG2 CAGA-GFP viability, ATP luminescence, 18 h; AID 588856; note: potency is the fitted concentration of half-maximal effect
#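 CellTiter-Glo luminescence gave cytotoxicity after 18 hours at 37 degrees C. The cells were HepG2 CAGA-GFP in 1% FBS DMEM, stimulated with 500 pg/mL TGF-beta after compound addition. %Activity was normalised to no-cell wells (complete cell-killing) and DMSO (no toxicity), and curves were fitted and classified.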
# TGFb SMAD3 inh: TGF-b pathway inhibition; HepG2 CAGA-GFP TGF-b/SMAD3 reporter, GFP fluorescence, 18 h; TGF-beta stimulated, 500 pg/mL final; Potency, µM (titrated, usually from 46.1 µM), without a hit: at the top dose activity, negative = inhibition, actives largely listed as inhibitors; 410,000 tested, 1.2% active; note: potency is the fitted concentration of half-maximal effect; % is set by controls: 0 for no effect and ±100 for the full control effect; nearly all actives have a fitted effect of over 65% in size
#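 First, reporter cells (HEPG2 CAGA-GFP) rested 2 h at 37 degrees C. Next, compounds were pinned in and TGF-beta added to 500 pg/mL final. After 18 h, GFP was imaged per cell and summed per well.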
# D3 ag: agonists of human D3 dopamine receptor; P35462; D3R DiscoveRx beta-arrestin cells, luminescence, 90 min; max activation, %; 410,000 tested, 0.58% active; in the data active = max activation above about 30%; note: 0% is about no effect
#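 Cells at 1500/well, incubated overnight, then treated with pinned compounds (dopamine as control) for 90 min at 37 degrees C. DiscoveRx reagent added for 30 - 60 minutes at room temperature; luminescence read.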
# An asterisk follows results filed as active; i = inactive; ? = inconclusive; . = no result shown; ! = repeats disagree. Unless noted, calls come from the whole dose curve; as a rule, active = well fitted curve in the direction sought with a large enough effect; inconclusive = small, poorly fitted or top-dose-only effect, or another doubt; inactive = no such curve, though single readings can be large; an effect the other way counts as inactive or inconclusive.
SMILES,S2 tox,ATXN2 expr inh,DRD3 antagonist,HepG2 tox,TGFb SMAD3 inh,D3 ag
CN1CCN(CCCNC(=O)CN2C(=O)COc3ccccc32)CC1,i,-15%,-20,0%,4%,-23
O=C(Nc1ncc([N+](=O)[O-])s1)c1cccs1,?,6%,-23,13µM*!,?,4
COc1cc2c(cc1NC(=O)COc1cc(C)ccc1C)oc1ccccc12,.,.,.,2%,-14%,-5
O=C1NC(=S)N/C1=C/c1cccn1-c1ccc([N+](=O)[O-])cc1,i,-9%,-14,-43%,7.1µM*,11
Cc1ncc(CO)c2c1Oc1nc(-c3ccccc3F)nc(SCC(=O)N(C)c3ccccc3)c1C2,18µM*,?,70,-9%,?,1
O=C1N/C(=C/c2ccc(N3CCOCC3)o2)C(=O)N1c1cccc(Cl)c1,i,-33%,-75*,-54%,10µM*,-12
CCCCNC(=O)CCCN1C(=O)c2ccccc2Sc2ncccc21,.,.,.,-10%,-4%,12
COc1cc(NC(=O)CCS(=O)(=O)c2nc(-c3cccs3)cc(C(F)(F)F)n2)cc(OC)c1OC,.,.,.,11µM*,13µM*,-15
CCOc1ccc2nc(NC(=O)CS(=O)(=O)c3ccccc3)sc2c1,?,0%,156,1%,5%,32*
CCCOc1ccc(C(=O)Nc2ccc3oc(-c4ccc5ccccc5c4)nc3c2)cc1,i,26%,.,11%,-23%,6
Cc1cc(C)c2c(-n3cccc3)c(C(=O)NCCc3ccccc3)sc2n1,.,.,.,-6%,0%,16
OCCCn1c(C2CCCN2c2nc(-c3ccc(Cl)cc3)cs2)nc2cc(Cl)c(Cl)cc21 (configuration not stated),?,-5%,0,2%,?,8
Cc1ccc(CSc2ncc(Cl)c(C(=O)NCCc3ccc(S(N)(=O)=O)cc3)n2)cc1,i,-4%,.,-37%,?,4
COc1ccc(OCC(=O)NNC(=O)c2ccccn2)cc1,i,?,-82*,-3%,?,-9
CCCC(c1nnnn1Cc1ccco1)N1CCN(c2cc(Cl)ccc2C)CC1 (configuration not stated),i,-14%,-62*,-1%,-13%,-8
Cc1ccc(C(=O)C2CCN(CC(=O)Nc3ccccc3C)CC2)cc1,i,-13%,?,-3%,1%,-15
COc1ccc(C(=O)NCCn2cc(SCc3cccc(F)c3)c3ccccc32)cc1OC,?,18µM*,.,-22%,?,8
CCn1c(/C=C/c2ccccc2C)nc2ccccc2c1=O,i,-12%,-9,-26%,-20%,-4
CC1(C(=O)NC2CCN(Cc3ccccc3)CC2)CCN1CCc1ccccc1 (configuration not stated),i,-7%,-85*,-28%,2%,-21
COc1cc(NC(=O)CCc2c(C)nc3c4c(C)cc(C)nc4nn3c2C)cc(OC)c1,i,0%,.,-4%,4%,-6
CCOC(=O)c1sc2ccccc2c1OC(=O)c1ccc(C)cc1,i,-25%,43,27%,25%,35*
COc1ccc(OCCn2cc(C=O)c3ccccc32)cc1,i,-25%,-6,-50%,7.9µM*,3
CCCCn1nnnc1C(CCSC)N1CCN(C/C=C/c2ccccc2)CC1 (configuration not stated),?,-20%,-122*,-19%,?,-15
O=C(c1ccco1)N1CCCC(N2CCN(c3cccc(C(F)(F)F)c3)CC2)C1 (configuration not stated),i,-39%,-65*,-28%,0%,-18
COC(=O)c1c(NC(=O)CCCOc2ccc(C(C)(C)C)cc2)sc2c1C(C(=O)OC)CC2 (configuration not stated),.,.,.,-26%,-26%,14
SMILES,S2 tox,ATXN2 expr inh,DRD3 antagonist,HepG2 tox,TGFb SMAD3 inh,D3 ag
CC1(C)N=C(c2ccccc2)C(=O)N1,i,4%,14,-3%,-3%,10
CCC(Oc1ccccc1)C(=O)Nc1cc(-c2ccccc2OC)nn1-c1ccccc1 (configuration not stated),?,13%,.,-25%,?,-5
Cc1nn(CC(O)c2ccccc2)c(C)c1Br (configuration not stated),.,.,32,1%,0%,2
O=C(c1c(F)cccc1F)N1CCCC(c2nc(-c3ccc(Cl)cc3)no2)C1 (configuration not stated),i,?,17,-34%,?,15
Cc1cc(C)n(-c2nc(C)c(C)c(=O)n2CC(=O)Nc2ccc(OC(F)(F)F)cc2)n1,.,.,.,-19%,-5%,-19
Fc1ccc(/C=N/Nc2nccnc2Cl)cc1,i,31%,8,10µM*,?,5
Cc1cccc(Cc2c(C)nc3c(C(=O)N4CCN(Cc5ccc6c(c5)OCO6)CC4)cnn3c2C)c1,i,-21%,?,-34%,?,-13
CSc1nc(-c2ccccc2)nc(N2CCN(C)CC2)c1C(C)=O,i,-11%,-55*,-16%,4%,-23
O=C(/C=C/c1ccc([N+](=O)[O-])cc1)NCc1ccccn1,i,3%,0,-15%,2%,1
CCOC(=O)CC(NC(=O)CCc1c(C)nc2c(c(C)nn2-c2ccc(C)c(C)c2)c1C)c1ccc(C)cc1 (configuration not stated),i,11%,.,3%,5%,4
CCOc1ccc(Br)cc1S(=O)(=O)Nc1ccc(C(=O)Nc2ccc(C)cc2)cc1,?,2%,24,-2%,1%,0
Cn1c(-c2ccc(S(=O)(=O)N3CCCC3)cc2)csc1=Nc1ccc(Cl)c(Cl)c1,.,.,.,-32%,?,-3
COc1ccc(O)c(C2Nc3ccccc3-n3c(-c4ccccc4)c4c(=O)n(C)c(=O)n(C)c4c32)c1 (configuration not stated),i,-6%,.,-30%,?,45*
O=[N+]([O-])c1ccc(O)c(/C=N/n2c(CO)nc3ccccc32)c1,i,242%,-54*,-21%,0%,-17
COC(=O)c1ccc2nc(C3CCCCC3)c(Cc3ccccc3C(F)(F)F)n2c1,?,?,25,-105%,22µM*,4
Cc1ccc(-c2csc3ncnc(Sc4nnnn4C4CC4)c23)cc1,.,.,.,1%,25%,.
C=C(C)c1cccc(C(C)(C)NC(=O)Nc2nncs2)c1,i,-5%,-15,-13%,-6%,-18
CN(C)CCCn1c(SCC(=O)N2c3ccccc3Sc3ccccc32)nc2ccccc2c1=O,25µM*,28µM*,-4,10µM*,-21%,-1
